This is an account of results in ChEMBL document CHEMBL3988442, “University of Dundee, Small-Polar-MMV Screening Library” (2021).

Molecules are shown by their SMILES.

In assay [1] the target is T1, Aspartate--tRNA(Asp/Asn) ligase (Mycobacterium tuberculosis (strain ATCC 25618 / H37Rv)) (UniProt P9WFW3). Also: in the data most compounds retested in dose-response had high values.
T1 sequence (whole entry): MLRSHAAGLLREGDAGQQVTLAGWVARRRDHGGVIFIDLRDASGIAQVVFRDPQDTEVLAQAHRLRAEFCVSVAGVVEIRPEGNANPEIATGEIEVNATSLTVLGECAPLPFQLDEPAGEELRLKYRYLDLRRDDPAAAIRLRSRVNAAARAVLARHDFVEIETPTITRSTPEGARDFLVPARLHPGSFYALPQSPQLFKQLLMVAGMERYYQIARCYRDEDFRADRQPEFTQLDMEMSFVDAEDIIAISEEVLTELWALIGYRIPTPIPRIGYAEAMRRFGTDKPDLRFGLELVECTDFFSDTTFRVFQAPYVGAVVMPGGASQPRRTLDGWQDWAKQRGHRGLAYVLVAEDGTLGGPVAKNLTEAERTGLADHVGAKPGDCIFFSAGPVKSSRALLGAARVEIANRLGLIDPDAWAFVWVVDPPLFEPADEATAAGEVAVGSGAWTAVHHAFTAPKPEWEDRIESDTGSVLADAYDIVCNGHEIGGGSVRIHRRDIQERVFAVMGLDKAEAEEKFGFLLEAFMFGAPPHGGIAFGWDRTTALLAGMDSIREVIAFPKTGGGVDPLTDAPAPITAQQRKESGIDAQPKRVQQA
In words: Assay for Asp RNA synthetase-1 from Mycobacterium tuberculosis. The format is functional. Set-up: scale not given: direction of the effect not stated beside the values. Conditions: 30 µM.

Assay [2] has as its target Shiga toxin 2 (Escherichia coli O157:H7) (UniProt P09385+P09386). Nature of the assay: E. coli 0.157:H7 Shiga Toxin SOP - stx2 screening assay. The format is functional. Set-up: scale not given: direction of the effect not stated beside the values. Conditions: 30 µM.

Turning to `CN(CCO)C[C@@H]1CN(C(=O)c2c(F)cccc2Cl)C[C@@H]1CO`, the values for the Percent Effect in assay [1] and in assay [2] were 2.26% and -49%, respectively.

For the molecule `CNc1cc(CNC(=O)c2ccccc2)nc(-c2ccncc2)n1`, the Percent Effect in assay [1] is -4.09%; in assay [2], 11.3%.

For the molecule `NC(=O)NCC(=O)N1C[C@H]2CC[C@@H]1CN(C1Cc3ccccc3C1)C2`, the Percent Effect in assay [1] is 6.33%; in assay [2], -7%.

`O=C(NCC1CC1)[C@H]1CC[C@@H]2[C@@H](CCN2Cc2ccoc2)O1`: the Percent Effect is -5.12% in assay [1] and 0.319% in assay [2].

For `CC(=O)N(Cc1ncc(C)o1)C1CCN(CCCc2cnn(C)c2)C1` (stereo not drawn), the Percent Effect was 6.13% in assay [1] and -33.8% in assay [2].

`CCOc1ncccc1C(=O)N1CCCC1c1c(C)nn(C)c1OC` (stereo not drawn): the Percent Effect in assay [1] was -0.602%; in assay [2] it was -8.49%.

Take `O=C(NCc1ccccn1)[C@@H]1COC[C@H]2CN(C3CCOCC3)C[C@H]21`: the Percent Effect in assay [1] is 7.53%; in assay [2] it was -6.42%.

On to `CC(=O)NCCNC(=O)CN1CCN(Cc2nccn2C)C(C)C1` (stereo not drawn), for which the Percent Effect was 2.19% in assay [1] and 2.09% in assay [2].

For the molecule `COc1cccc(CNCc2c(C(C)C)nn(C)c2N(C)C)c1OC`, the Percent Effect in assay [1] was -3.61%; in assay [2] it was 31.1%.

`O=c1[nH]c2c(c(=O)n1C1CCCCC1)CCC2NCCc1ccccc1` (stereo not drawn): the results for the Percent Effect in assay [1] and in assay [2] were -2.9% and 3.31%, respectively.

Consider `COc1cccc(CCNC(=O)CN2CCCC2c2noc(C)n2)c1` (stereo not drawn), for which the figures for the Percent Effect in assay [1] and in assay [2] were -0.962% and 22.4%, respectively.

Consider `O=C(NCc1ccccn1)c1nnn(-c2ccc(Br)cc2)n1`, for which the values for the Percent Effect in assay [1] and in assay [2] were -5.38% and -13.6%, respectively.

`CCN(CC1CCOC1)C(=O)Nc1ccc(N2CCCC2)nc1` (stereo not drawn): the Percent Effect came to 0.3% in assay [1] and 1.73% in assay [2].

For `COCC1CN(C(=O)c2cccn2C)Cc2nccn2C1` (stereo not drawn), the Percent Effect in assay [1] is -0.897%; in assay [2], -15.6%.

For `O=C(c1cscn1)N1C[C@@H]2[C@@H](C1)OCC(=O)N2CC1CCCC1`, the values for the Percent Effect in assay [1] and in assay [2] were 4.1% and -48.6%, respectively.

As to `O=C(NCCc1ccccn1)C1=NN(c2ccccc2)C(=O)CN1`, the figures for the Percent Effect in assay [1] and in assay [2] were 11.3% and 1.11%, respectively.

Take `CS(=O)(=O)N1CCc2c(cccc2NC(=O)CC(F)(F)F)C1`: the Percent Effect in assay [1] worked out at 5.45%; in assay [2], 2.18%.

Regarding `OCCn1cc(CN2CCN(CCOCC(F)(F)F)CC2)cn1`, the Percent Effect in assay [1] is -3.85%; in assay [2], 27.3%.

On to `CNC(=O)c1cccc(NC(=O)Cn2nc(-c3cccs3)oc2=O)c1`, for which the Percent Effect in assay [1] was -8.92%; in assay [2], -55.6%.

Turning to `CCC1=N[C@@]2(CC[C@@H]3CN(Cc4ccccc4F)C[C@@H]32)C(=O)N1CC`, the Percent Effect in assay [1] was 3.79%; in assay [2] it was -13.9%.

In the case of `COc1ccccc1[C@@H]1CN(Cc2cc(C(C)(C)C)[nH]n2)C[C@H]1C(=O)O`, the Percent Effect in assay [1] is 1.28%; in assay [2], -6.54%.

Take `COCCN1C(=O)[C@]2(CC[C@@H]3CN(C(=O)NC4CCCC4)C[C@@H]32)N=C1C`: the Percent Effect in assay [1] is 0.379%; in assay [2], -4.86%.

Consider `CCOc1ccccc1-c1noc(CN(C)Cc2cnn(C)c2)n1`, for which the Percent Effect was 2.13% in assay [1] and -14% in assay [2].

For the molecule `Cc1cccc(-c2nc(CN3CCCCC3Cn3cncn3)no2)c1` (stereo not drawn), the Percent Effect in assay [1] is -2.9%; in assay [2], 15.3%.

As for `CCn1cc(N2Cc3nc(N4CCN(C)CC4)ncc3C2=O)cn1`, the figures for the Percent Effect in assay [1] and in assay [2] were -1.54% and -50.9%, respectively.

Turning to `CCc1csc(C2CCCN(C(=O)c3ccnc(N(C)C)c3)C2)n1` (stereo not drawn), the Percent Effect in assay [1] is 1.86%; in assay [2], -14.7%.

`CC(C)COCC1CN(Cc2ccc3c(c2)OCO3)Cc2ncn(C)c21` (stereo not drawn): the Percent Effect in assay [1] was 2.63%; in assay [2] it was -19.1%.

For the molecule `Cc1nc(CCCNC(=O)C2CC(=O)N(C(C)(C)C)C2)sc1C` (stereo not drawn), the Percent Effect in assay [1] was -1.3%; in assay [2], -11.5%.

As for `COc1ncccc1NC(=O)NCC(O)c1ccc(F)cc1F` (stereo not drawn), the Percent Effect in assay [1] is 4.06%; in assay [2], -0.623%.

As for `Cc1cc(C)n(C2CN(CC(=O)N(C)Cc3ccc(C)o3)C2)n1`, the Percent Effect is -0.898% in assay [1] and 0.889% in assay [2].

`c1cncc(CN2CCc3ncnc(C4CCOC4)c3CC2)c1` (stereo not drawn): the Percent Effect in assay [1] was 3.1%; in assay [2] it was -17.7%.

For the molecule `NC(=O)c1nnn(-c2ccc(Br)cc2)n1`, the Percent Effect in assay [1] was 3.66%; in assay [2] it was -41.8%.

`COCCN1C[C@@H]2CN(C(=O)[C@H]3CCCO3)C[C@@H]2C1=O`: the Percent Effect is -1.41% in assay [1] and -16.3% in assay [2].

For the molecule `CCOc1cc(C(=O)N2CCCC(c3cc(C(N)=O)[nH]n3)C2)ccn1` (stereo not drawn), the Percent Effect in assay [1] was -1.21%; in assay [2] it was 25.9%.

With `CN(Cc1ccco1)Cc1cncc2c1CCN(c1ncccn1)C2`, the Percent Effect is 0.874% in assay [1] and -26.7% in assay [2].

Turning to `Cc1cc2nc(SCC(=O)N3CCCC3)n(-c3ccccc3)c(=O)c2[nH]1`, the Percent Effect in assay [1] is 15.3%; in assay [2] it was -24.4%.

As for `Cn1cc(CN2CCC3(CCCN3S(C)(=O)=O)CC2)cn1`, the Percent Effect in assay [1] stood at 5.38%; in assay [2], 4.5%.

As for `CN(Cc1ccccc1)CC(O)Cn1cnc2ccsc2c1=O` (stereo not drawn), the Percent Effect was -1.75% in assay [1] and -2.3% in assay [2].

On to `c1csc(-c2noc(CCCN3CCCC3Cn3cccn3)n2)c1` (stereo not drawn), for which the Percent Effect in assay [1] is -1.67%; in assay [2], 15.3%.

With `CCN1Cc2c(C(=O)NCC3CC3)ncn2-c2ccccc2S1(=O)=O`, the Percent Effect in assay [1] is -3.35%; in assay [2] it was 8.11%.

As to `c1cnc(-c2cnc(N3CCSCC3)nc2C2CCCO2)cn1` (stereo not drawn), the Percent Effect in assay [1] is 6.48%; in assay [2] it was 13.6%.

Turning to `CCc1nnc2n1CCN(C(=O)c1cc3ccc(F)cc3nc1C)C2`, the Percent Effect in assay [1] came out at 1.79%; in assay [2], 8.5%.

Consider `CCN1CCN(C2CCN(Cc3nc(-c4ccoc4)no3)CC2)C1=O`, for which the Percent Effect in assay [1] came to 1.49%; in assay [2], 22.7%.

Turning to `CN(C)C(CNS(=O)(=O)c1ccc(F)cc1F)c1cccn1C` (stereo not drawn), the Percent Effect is 0.719% in assay [1] and -2.1% in assay [2].
